Source: PubChem (National Center for Advancing Translational Sciences (NCATS))
D3 ag: qHTS of D3 Dopamine Receptor Agonist: qHTS; D3R DiscoveRx beta-arrestin cells, luminescence, 90 min; max activation, %; actives 0.58% (n = 410,000); in the data active = max activation above about 30%; also: 0% is about no effect
Target sequence (P35462 whole entry, looked up): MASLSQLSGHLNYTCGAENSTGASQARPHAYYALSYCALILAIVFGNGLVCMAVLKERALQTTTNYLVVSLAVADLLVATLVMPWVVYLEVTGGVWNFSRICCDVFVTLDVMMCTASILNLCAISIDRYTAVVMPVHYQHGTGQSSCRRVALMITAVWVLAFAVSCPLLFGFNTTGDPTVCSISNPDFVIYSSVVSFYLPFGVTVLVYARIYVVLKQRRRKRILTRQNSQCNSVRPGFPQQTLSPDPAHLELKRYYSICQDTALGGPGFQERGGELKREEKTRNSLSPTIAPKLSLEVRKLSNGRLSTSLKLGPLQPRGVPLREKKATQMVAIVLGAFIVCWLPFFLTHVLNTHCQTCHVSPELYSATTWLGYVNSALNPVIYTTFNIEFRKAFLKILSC
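Agonist mode: compounds and dopamine controls were applied to plated cells for 90 min at 37 degrees C after an overnight attachment at 1500 cells/well. Luminescent read-out followed 30 - 60 minutes at room temperature with DiscoveRx detection reagent.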
D3 antag: qHTS of D3 Dopamine Receptor Antagonist: qHTS. max response, negative = inhibition, %. D3R cells, DiscoveRx beta-arrestin luminescence, antagonist mode; hits give low values. AID 652054, 2013. actives 2.5% (n = 360,000); in the data active = max response below about -50%; inconclusive = no clear call, values can overlap the other calls; also: % is scaled to controls: 0 for no effect and ±100 for the full control effect
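Cells plated overnight at 1500 cells/well, then exposed to library compounds with dopamine controls for 90 minutes at 37 degrees C. DiscoveRx reagent added for 30–60 minutes at room temperature; luminescence read, quantitative HTS format.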
D1 ag: Allosteric Agonists of the Human D1 Dopamine Receptor: qHTS. HEK293 T-REx D1 cells, calcium flux, agonist mode. D(1A) dopamine receptor (Homo sapiens), P21728. activation, % at 2 µM. actives 1% (n = 360,000); in the data active = activation above about 30%; also: 0% is about no effect
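Inducible HEK293 T-REx D1 cells, force-coupled to calcium signalling, were plated at 4000 cells/well with tetracycline and held overnight at 30 C. After no-wash calcium dye loading, compound-evoked calcium rise over 180 s flagged agonists.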
D1 potentiator: Potentiators of Human D1 Dopamine Receptor: qHTS; D(1A) dopamine receptor (Homo sapiens), P21728; AID 504651, 2011; HEK293 TREx D1 cells, calcium flux, dopamine EC20 potentiation; potentiation, % at 10 µM; actives 0.036% (n = 360,000); in the data active = potentiation above about 30%; also: 0% is about no effect
D1 antagonist: Antagonist of Human D 1 Dopamine Receptor: qHTS. actives 3.2% (n = 360,000). D(1A) dopamine receptor (Homo sapiens), P21728. HEK293 TREx D1 cells, calcium flux, dopamine EC80; hits give low values. activity change, negative = inhibition, % at 10 µM. AID 504652, 2011; in the data active = activity change below about -30%; also: % is scaled to controls: 0 for no effect and ±100 for the full control effect
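Inducible Hek293 Trex D1 cells (tetracycline, overnight, 30 C). Calcium dye 30–90 min RT. Antagonist mode: EC80 dopamine added after 180 s compound read.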
BCR signal inh: qHTS Assay to Find Inhibitors of Chronic Active B-Cell Receptor Signaling. Potency, µM (highest dose often 46.1 µM), for inactives: at the highest dose activity change, negative = inhibition, usual class: inhibitors. actives 0.05% (n = 340,000). AID 493014, 2011. ABC-DLBCL IkBa-CBG/CBR reporter, luminescence ratio, 4 h; active = well fitted inhibition curve with a large enough effect in the signal ratio, with a control signal flat, not every such curve was filed as active; inconclusive = small, poorly fitted or top-dose-only effect, or effect the other way, or a change in a side signal; the % refers to the signal ratio;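 also: potency is read from the fitted curve at half-maximal effect; plate controls were basal doxycycline-induced cells for no effect and cells given 10 µM MG132 for full effect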
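Concentration-response series (up to 46 uM) were applied to TMD8 dual-reporter cells for 4 h at 37C with doxycycline. Green/red ratio, after filter-overlap correction, defined %Activity; red signal alone was normalised to basal cells and zero luminescence.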
An asterisk follows results filed as active; ! = repeats disagree. Sampled rows, rich in hits. Any-hit rate of the full collection: about 6%.

What do the screens show for `Clc1ccc(CSc2nnc(CNc3cccc(Cl)c3)o2)cc1`?
D3 ag: -21; D3 antag: -57*; D1 ag: 3; D1 potentiator: 1; D1 antagonist: 2; BCR signal inh: inconclusive

How did COc1cccc(CC(=O)Nc2ccc3c(c2)c(=O)n(C)n3-c2ccc(C(C)(C)C)cc2)c1 do in these assays?
D3 ag: -8; D3 antag: -58*

Results for CN(C)CCOc1ccc(/C(=C(/CCCl)c2ccccc2)c2ccccc2)cc1 ?
D3 ag: -85; D3 antag: -91*

What do the screens show for `COc1ccc(-c2nnc(SCC(=O)NCCc3ccc(OC)c(OC)c3)nc2-c2ccc(OC)cc2)cc1`?
D3 ag: -16; D1 ag: 3; D1 potentiator: -1; D1 antagonist: -1

How did C/C(=N\Nc1ncc(Cl)cc1Cl)c1ccccn1 do in these assays?
D3 ag: 2; D3 antag: -7; D1 ag: 3; D1 potentiator: -2; D1 antagonist: -40*; BCR signal inh: inconclusive

How did Cc1ccn2c(CN3CCOCC3)c(-c3ccccc3)nc2c1 do in these assays?
D3 ag: 0; D3 antag: 10; D1 ag: 2; D1 potentiator: -5; D1 antagonist: -32*; BCR signal inh: -5%

How did O=C(CCCCCNC(=O)N1CCn2c1nc1ccccc12)N[C@@H](Cc1ccccc1)C(=O)O do in these assays?
D3 ag: 30*; D3 antag: -17; D1 ag: 1; D1 potentiator: 6; D1 antagonist: 4; BCR signal inh: -3%

What do the screens show for `Cc1ccc(C)c(Nc2nc3nonc3nc2Nc2cccc(C)c2C)c1`?
D3 ag: -7; D1 ag: 8; D1 potentiator: -2; D1 antagonist: -31*

How did CC(c1nc2ccccc2c(=O)[nH]1)N1CCN(S(=O)(=O)c2ccc(F)c(Cl)c2)CC1 (centres undefined) do in these assays?
D3 ag: 4; D3 antag: 17

How did Cc1cnc(C(=O)Nc2ccc(C(C)C)cc2)cn1 do in these assays?
D3 ag: -11; D3 antag: -14; D1 ag: -1; D1 potentiator: -10; D1 antagonist: -31*; BCR signal inh: -1%

Results for O=C(c1ccc(CS(=O)Cc2ccc(Cl)cc2)o1)N1CCN(c2ccc(F)cc2)CC1 (centres undefined) ?
D3 ag: -11; D3 antag: 3; D1 ag: 17; D1 potentiator: -9; D1 antagonist: -36*; BCR signal inh: -3%

What do the screens show for `CCCc1[nH]nc2c1C(c1ccc(OCCN3CCOCC3)c(OC)c1)C(C#N)=C(N)O2` (centres undefined)?
D3 ag: 3; D3 antag: -64*; D1 ag: 1; D1 potentiator: 10; D1 antagonist: 2; BCR signal inh: inconclusive

How did Nc1nc(-c2ccc(Cl)cc2)nc(-c2ccc(Cl)cc2)n1 do in these assays?
D3 ag: 23; D3 antag: 46; D1 ag: 1; D1 potentiator: -3; D1 antagonist: -35*; BCR signal inh: 5%

How did COc1ccc(C(CNC(=O)c2cc3ccccc3o2)N2CCCCC2)cc1 (centres undefined) do in these assays?
D3 ag: -18; D3 antag: -74*; D1 ag: 3; D1 potentiator: -3; D1 antagonist: -22; BCR signal inh: 2%

Results for COc1cc(C2CC(=O)Nc3cc4c(cc32)OCCO4)cc(Br)c1OC (centres undefined) ?
D3 ag: -6; D1 ag: 1; D1 potentiator: 1; D1 antagonist: 2

What do the screens show for `O=S(=O)(c1ccc(F)cc1)c1nc(-c2ccc(F)cc2)oc1NCCN1CCOCC1`?
D3 ag: -13; D3 antag: -14; D1 ag: 1; D1 potentiator: -5; D1 antagonist: 0; BCR signal inh: -1%

What do the screens show for `C[C@@H](NC(=O)Cn1ccc(NC(=O)OCc2ccccc2)nc1=O)c1cccc2ccccc12`?
D3 ag: -12; D3 antag: 0; D1 ag: 3; D1 potentiator: -5; D1 antagonist: -33*; BCR signal inh: -3%

Results for Cc1ccc(NC(=O)c2cc3ccccn3n2)cc1F ?
D3 ag: -17; D1 ag: 2; D1 potentiator: -2; D1 antagonist: -6

How did O=C(Nc1ccccc1)Nc1cccc(C(F)(F)F)c1 do in these assays?
D3 ag: 4; D3 antag: 15; D1 ag: 22; D1 potentiator: -2; D1 antagonist: -37*; BCR signal inh: 2%

How did O=C(C1CCC(CNS(=O)(=O)c2ccc(Br)s2)CC1)N1CCN(c2ccccc2)CC1 (centres undefined) do in these assays?
D3 ag: 15; D1 ag: 3; D1 potentiator: 6; D1 antagonist: -1

How did CCc1ccc2nc3n[nH]c(N)c3cc2c1 do in these assays?
D3 ag: -9; D3 antag: 12; D1 ag: 2; D1 potentiator: 1; D1 antagonist: -9; BCR signal inh: 13µM*

Results for Cc1cc(C)c2ccc3c(C)c(C)nc3c2[nH]1 ?
D3 ag: 2; D3 antag: -12; D1 ag: 5; D1 potentiator: -4; D1 antagonist: -47*; BCR signal inh: inconclusive

How did Cc1ccc(C)c(NC(=O)Cn2c(=O)n(Cc3ccc4c(c3)OCO4)c(=O)c3oc4ccccc4c32)c1 do in these assays?
D3 ag: 5; D1 ag: 1; D1 potentiator: -3; D1 antagonist: -2

How did COc1ccc(Nc2c(-c3ccc(C)o3)nc3cc(C)ccn23)cc1 do in these assays?
D3 ag: -11; D1 ag: 0; D1 potentiator: 1; D1 antagonist: 0

Results for CCOc1ccccc1CN1CCN(Cc2cc(=O)c3ccccc3[nH]2)CC1CCO (centres undefined) ?
D3 ag: -16; D3 antag: inconclusive; D1 ag: -1; D1 potentiator: -5; D1 antagonist: -36*; BCR signal inh: -12%

What do the screens show for `COc1ccccc1CN(C)C[C@@H]1OCc2cnnn2CCCC(=O)N([C@H](C)CO)C[C@H]1C`?
D3 ag: -6; D3 antag: inconclusive

Results for OC[C@H]1OC([S-])[C@H](O)[C@@H](O)[C@@H]1O.[Au+] (some centres undefined) ?
D3 ag: 4

What do the screens show for `Cn1c2cc(B(O)O)sc2c2cnn(Cc3c(F)cccc3Cl)c(=O)c21`?
D1 ag: 11; D1 potentiator: -8; D1 antagonist: -7; BCR signal inh: inconclusive
